± gives the standard deviation.

This assay has as its system OVCAR-3-derived ovarian cancer stem-like cells (spheroids). Briefly: cell growth relative to untreated control; higher = more growth (less inhibition). The following applies: 2.29 µM; 96 h. In outline:
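Percent growth was calculated against untreated wells once blanks were subtracted and Grubbs outliers removed. The cells were OVCAR-3 spheroid-derived stem-like cells, trypsinized and plated at 50,000 cells/mL in stem cell medium on ultra-low attachment 96-well plates for a 24 h preincubation. They were then exposed to compounds at 2.29 uM for 96 h at 37°C, 5% CO2, in 4 replicate wells, and viability was measured by TOX8 resazurin fluorescence (ex 560/em 590 nm) after 4 h.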
`OC[C@H]1O[C@@H](n2cnc3cncnc32)[C@H](O)[C@@H]1O` showed a cell growth of 10.4 ± 3.1%.
Next, `CC(C)(C)[Si](C)(C)OCC1CCC(n2cnc3c(N)ncnc32)O1` (configuration not stated): 111 ± 23%.
The figure for `NC(N)=N/N=C(\c1ccc(Cl)cc1)C1CC1` is 200 ± 43%.
The figure for `CN1CCN(CCSC2Cc3cc(Cl)ccc3Sc3ccccc32)CC1` (configuration not stated) is 151 ± 26%.
In turn, `CC1(C)N=C(N)N=C(N)N1c1ccc(CCCCc2ccc(Cl)cc2Cl)cc1` showed a cell growth of 51.5 ± 9.2%.
The figure for `C[C@H]1O[C@@H](c2ccc3c(c2O)C(=O)C2=C(C3=O)[C@@]3(O)C(=O)C[C@](C)(O)C[C@@]3(O)C=C2)C[C@@H](O)[C@@H]1O` is 62.7 ± 8.2%.
Next, `CC(=O)c1sc2[n+](c1C)C(=O)/C(=C\c1ccccc1Cl)S2`: 99.4 ± 17%; `Clc1ccccc1C(c1ccccc1)(c1ccccc1)n1ccnc1`: 106 ± 13%; `NC(=O)c1csc(C2OC(CO)C(O)C2O)n1` (configuration not stated): 90.6 ± 11%.
Next, `S=C1Nc2cnc3ccccc3c2SC1c1ccccc1` (configuration not stated): 9.8 ± 3.9%.
In turn, `O=C1c2ccccc2C(=O)c2c(O)c(O)cc(O)c21` displayed a cell growth of 25.5 ± 6.6%.
The figure for `O=C1Oc2ccccc2C1C/C(=N\Nc1ccccc1)c1ccccc1O` (configuration not stated) is 158 ± 100%; for `CCOC(=O)CCc1c(C)c2c(O)cc(O)cc2oc1=O` it is 100 ± 21%; for `CC(C)(C)C1CCC2(CC1)CCN(CCCN1CCOCC1)CC2` it is 119 ± 12%.
As for `CCC(C#N)(c1ccccc1)N(CCc1ccccc1)C(=O)c1ccccc1` (configuration not stated), the cell growth was determined as 129 ± 28%.
The figure for `O=C(ON=C1c2ccccc2C(Br)C(Br)c2ccccc21)c1ccccc1` (configuration not stated) is 107 ± 22%.
Next, `COc1cc2c(cc1Oc1ccc(OC)c3c1CC1c4c(cc(OC)c(OC)c4-3)CCN1C)CC1c3c(cc(OC)c(OC)c3-2)CCN1C` (configuration not stated): 101 ± 11%.

For the origin of these results see the supplement of paper PMC3484114.
